Sampled rows, rich in hits. Any-hit rate of the full collection: about 2.1%.
YB-1 expr inh – YB-1 expression inhibition. 0.37% of 30,000 active. delta delta Cp (YB-1 minus CDIP) (no concentration beside the values). U2OS, qRT-PCR YB-1 vs CDIP delta delta Cp, 16 h; stronger effect = higher value; zero = DMSO, each unit about twofold;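 active = delta delta Cp rounded down to an integer at or above 3, about 3 SD of DMSO wells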;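 note: higher means less YB-1 transcript or more CDIP transcript relative to DMSO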
U2OS ROS induce – cancer cell ROS induction. U2OS ROS induction, H2DCF-DA fluorescence. ROS induction (% of piperlongumine), % at 10 µM. 2% of 46,000 active; in the data active = ROS induction above about 79%, passing the limit was not always enough;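 note: 0% = DMSO vehicle median and 100% = reference compound median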
Starred values were filed as active, the others as inactive; x = not tested or not shown.

SMILES	YB-1 expr inh	U2OS ROS induce
CCOC(=O)CNc1nnc(-c2ccccc2)c(-c2ccccc2)c1C#N	x	62
COc1ccc(NC(=O)C2(C)c3ccccc3-c3ccccc32)cc1	x	-3
COC(=O)c1sccc1OC(=O)c1nn(-c2ccccc2)nc1C	x	-11
C[C@H](CO)N1C[C@H](C)[C@H](CN(C)C(=O)Nc2ccccc2)Oc2ncc(-c3cc4ccccc4o3)cc2C1=O	-0.13	153*
C[C@@H]1CN([C@H](C)CO)C(=O)Cc2cc(NS(=O)(=O)c3ccccc3)ccc2O[C@@H]1CN(C)Cc1ccc(C(F)(F)F)cc1	-0.12	32
C[C@H]1CN([C@@H](C)CO)C(=O)Cc2cc(NC(=O)Cc3cn(C)c4ccccc34)ccc2O[C@H]1CN(C)C(=O)Nc1ccc(C(F)(F)F)cc1	-0.42	100*
Cc1ccc(-c2cc(C(F)(F)F)n3ncc(C(=O)NCc4ccco4)c3n2)cc1	x	96*
Cc1noc(C)c1NC(=O)Nc1ccc2c(c1)C(=O)N([C@H](C)CO)C[C@H](C)[C@@H](CN(C)Cc1ccc(Cl)c(Cl)c1)OCCCC[C@@H](C)O2	6.1*	10
C(=NCc1ccc2c(c1)OCO2)c1cccnc1	x	-16
COc1ccc(NC(=O)N(C)C[C@@H]2Oc3ncc(-c4cccc(C(F)(F)F)c4)cc3C(=O)N([C@H](C)CO)C[C@@H]2C)cc1	-0.015	32
C[C@H]1CN([C@@H](C)CO)C(=O)c2cc(NC(=O)Cc3ccccc3)ccc2O[C@@H]1CN(C)Cc1ccc(-c2ccccc2)cc1	0.73	177*
Cc1ccc(S(=O)(=O)Nc2ccc3c(c2)C(=O)N([C@H](C)CO)C[C@H](C)[C@H](CN(C)S(=O)(=O)c2ccc(C)cc2)OCCCC[C@@H](C)O3)cc1	-0.94	19
Cc1ccc2nc(-c3ccncc3)cc(-c3ccccc3)c2c1	x	88*
Clc1ccc(Oc2nc(Oc3ccc(Cl)cc3)nc(N3CCSCC3)n2)cc1	x	0
C[C@H](CO)N1C[C@H](C)[C@H](CN(C)Cc2ccc3c(c2)OCO3)Oc2ccc(NC(=O)CCCCCC(=O)Nc3ccccc3N)cc2C1=O	0.4	-5
C(=Nc1ccc(N2CCOCC2)cc1)c1ccc(Sc2nc3ccccc3[nH]2)o1	x	-4
Cc1c2c(nc3c(C(=O)NC4CCCC(C)C4C)cnn13)CCCC2 (stereo unspecified)	x	90*
Nc1nccc(-c2ccc(NC(=O)Nc3ccccc3)cc2)n1	x	3
CCOC(=O)c1c(CS(=O)c2ccc(Cl)cc2)oc2c(F)c(F)c(F)c(F)c12 (stereo unspecified)	x	-3
O=C(Nc1cccc(C(F)(F)F)c1)N1CCC(CN2CCc3ccccc3C2)CC1	x	6
COCCOC(=O)N1C(=O)[C@@]2(c3cc(C#CC4=CCCCC4)ccc31)[C@H](C(N)=O)[C@H]1C(=O)O[C@H](c3ccccc3)[C@H](c3ccccc3)N1[C@@H]2c1ccc(O)cc1	-0.044	6
COc1ccccc1C(=O)N1CCN(c2ccc([N+](=O)[O-])c(NCc3ccco3)c2)CC1	x	55
C[C@H](CO)N1C[C@H](C)[C@H](CN(C)Cc2ccc(-c3ccccc3)cc2)Oc2ccc(NS(=O)(=O)c3cccs3)cc2CC1=O	0.013	78*
CCCc1cc(NCCc2ccccc2)n2c(nc3ccccc32)c1C#N	x	92*
COc1ccc(S(=O)(=O)N(C)CC(=O)Nc2ccccc2OC)cc1Cl	x	-11
SMILES	YB-1 expr inh	U2OS ROS induce
Cc1cc(I)ccc1NC(=O)CN(c1cccc(F)c1)S(C)(=O)=O	x	46
CC1CCc2c(sc3nc(-c4cc5ccccc5oc4=O)[nH]c(=O)c23)C1 (stereo unspecified)	x	-2
COc1ccccc1N1C(=O)CCC1(C#N)c1ccc(OCc2ccccc2)cc1 (stereo unspecified)	x	15
C[C@@H]1CN([C@H](C)CO)C(=O)c2cccc(NC(=O)NC3CCCCC3)c2O[C@@H]1CN(C)Cc1ccc(-c2ccccc2)cc1	-0.21	101*
C=CCOC(=O)[C@H]1[C@@H]2C(=O)O[C@@H](c3ccccc3)[C@@H](c3ccccc3)N2[C@@H](c2ccc(OCCOC(=O)[C@@H]3C[C@@H]4C(=O)NCC(=O)N4[C@@H]3c3ccc(O)cc3)cc2)[C@]12C(=O)Nc1ccccc12	0.068	116*
Cc1ccc(-c2cc(C(F)F)n3ncc(C(=O)NCc4ccco4)c3n2)cc1	x	111*
O=C1O[C@@H](c2ccccc2)[C@@H](c2ccccc2)N2[C@@H](c3ccc(OCCO)cc3)[C@]3(C(=O)Nc4ccc(C#CC5(O)CCCCCC5)cc43)[C@@H](C(=O)N3CCCCCCC3)[C@H]12	-0.34	135*
CCn1c(O)c(C2=NC(=S)NC2=O)c2ccccc21	x	2
COc1cc(OC)c2c(=O)c(O)c(-c3ccc(OC)c(OC)c3)oc2c1	-0.19	83*
C[C@@H]1CN([C@H](C)CO)C(=O)Cc2cc(NC(=O)NC3CCCCC3)ccc2O[C@@H]1CN(C)Cc1ccc(Oc2ccccc2)cc1	-0.6	131*
CC(C)(C)NC(=O)CSc1nc2ccccc2[nH]1	x	-3
CCOc1ccc(N=c2ccc3ccccc3n2C)cc1	x	-12
CC(C)NC(=O)Nc1ccc2c(c1)CC(=O)N([C@H](C)CO)C[C@H](C)[C@H](CN(C)Cc1ccc(Oc3ccccc3)cc1)O2	0.21	15
CCOC(=O)c1nnn2c1nc(Sc1nnc(-c3ccncc3)n1C)c1ccccc12	-0.79	161*

Compound activity (PubChem BioAssay)
